Assay outcomes (PubChem BioAssay)
An excerpt weighted towards active compounds, which were near 1.4% of everything screened.
EBNA-1 inhibitor = EBNA-1 DNA-binding inhibitors, primary screen, biochemical, fluorescence polarization; inhibition, % at 14.8 µM; 0.34% of 300,000 active; AID 1950, 2009; in the data active means inhibition above about 28%
LYPLA2 inh = LYPLA2 inhibitors, primary screen, counter-screen for PME1 inhibitor project, biochemical, fluorescence polarization, FP-Rh probe ABPP; 0.38% of 320,000 active; Acyl-protein thioesterase 2 (Homo sapiens), O95372; inhibition, % at 5.9 µM; recombinant LYPLA2;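 active means inhibition above the screen-wide mean plus 3 SD, limit set per campaign, cut at about 26% in these data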;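 further: 0% = LYPLA2 with DMSO and 100% = wells lacking LYPLA2 enzyme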
Target sequence (O95372 whole entry, looked up): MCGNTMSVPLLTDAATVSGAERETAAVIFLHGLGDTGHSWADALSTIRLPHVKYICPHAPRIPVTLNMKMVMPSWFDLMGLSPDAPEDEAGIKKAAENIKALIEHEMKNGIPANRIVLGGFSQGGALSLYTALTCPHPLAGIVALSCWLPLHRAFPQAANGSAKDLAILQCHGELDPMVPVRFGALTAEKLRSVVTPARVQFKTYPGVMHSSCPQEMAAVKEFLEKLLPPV
LYPLA1 counter = LYPLA1 inhibitors, primary screen, counter-screen for PME1 inhibitor project, biochemical, fluorescence polarization, FP-Rh probe ABPP | inhibition, % at 5.9 µM | 0.16% of 320,000 active | Acyl-protein thioesterase 1 (Homo sapiens), O75608 | AID 2174, 2009 | recombinant LYPLA1;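 active means inhibition above the mean of all tested compounds plus 3 SD, set per campaign, cut at about 14% in these data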;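 further: inhibitors block serine hydrolase probe labeling of LYPLA1 so polarization falls; 0% = enzyme with DMSO and 100% = wells lacking LYPLA1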
Target sequence (O75608 whole entry, looked up): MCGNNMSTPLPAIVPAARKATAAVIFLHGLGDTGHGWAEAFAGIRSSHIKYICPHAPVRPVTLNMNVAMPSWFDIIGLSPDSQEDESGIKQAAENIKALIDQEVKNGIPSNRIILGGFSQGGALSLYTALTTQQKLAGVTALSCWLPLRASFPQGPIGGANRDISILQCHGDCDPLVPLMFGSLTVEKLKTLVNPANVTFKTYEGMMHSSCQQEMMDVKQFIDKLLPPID
LANA-H2A inh = blockers of LANA interaction with H2A/H2B – biochemical, FP readout, HTS, primary screen. Protein LANA1 (Human herpesvirus 8 type P (isolate GK18)), Q9QR71. cell-free LANA-H2A/H2B peptide, fluorescence polarization. inhibition, % (test concentration not listed). 0.6% of 320,000 active; in the data active means inhibition mostly above about 10%, no sharp cut-off; inactive means mostly below about 6.7%
ZTA counter = blocks Epstein-Barr virus ZTA, an EBNA-1 counter-screen; P03206; 0.15% of 320,000 active; ZTA-DNA binding, fluorescence polarization; inhibition, % at 11 µM; in the data active means inhibition above about 33%
An asterisk follows results filed as active; i = inactive; . = no result given; + = active, no number; ! = a repeat was not active.

SMILES	EBNA-1 inhibitor	LYPLA2 inh	LYPLA1 counter	LANA-H2A inh	ZTA counter
CCCCN(CC(=O)NCCOC)C(=O)Cn1nnc2ccccc21	3	-2	-2	-3	5
O=C(CCC(=O)c1cccs1)NCc1cccc(C(F)(F)F)c1	-2	11	0	3	-12
O=C(CSc1nc2nn(-c3ccccc3)c(=O)c-2c2n1CCCCC2)Nc1ccc(OC(F)F)cc1	.	.	.	3	.
CCN(C[C@H]1N[C@@](Cc2ccccc2)(C(=O)OC)[C@H]2C(=O)N(C)C(=O)[C@@H]12)S(=O)(=O)c1ccc(OC(F)(F)F)cc1	.	.	.	-1	.
C/C(=N\NC(=O)c1ccc(Br)o1)c1cc2c(cc1NC(=O)CCC(=O)O)OCO2	.	.	.	2	.
CCOc1ccc(-n2nnc3c(=O)n(CC(=O)N4CCCc5ccccc54)cnc32)cc1	6	-9	-4	-3	4
CCN(C(=O)CCCCC(=O)N(CC)c1ccccc1)c1ccccc1	-5	1	-1	0	0
O=C(C[C@@H]1C/C=C/CCCC(=O)O[C@H](c2ccccc2)CNC1=O)N[C@H](CO)Cc1ccccc1	.	.	.	10*	.
COc1ccccc1C(=O)NCCC(=O)NCC1COc2ccccc2O1 (stereo unspecified)	.	2	-2	23*	-8
Cc1cccc(NC(=O)CN2CCN(C(=O)c3cnn(Cc4ccccc4)c3)CC2)c1C	.	7	0	-4	-1
Cc1ccc(C)n1-c1ccc(C#N)cn1	-4	3	4	.	1
CCOc1ccc(C(=O)COC(=O)c2nn(CC)c(=O)c3ccccc23)cc1	.	18	-1	13*	0
CC(C)Oc1ccc(/C(O)=C2/C(=O)C(=O)N(CCN3CCNCC3)C2c2ccc(C(C)C)cc2)cc1 (stereo unspecified)	4	-3	4	-7	7
CC(C)CC1NC(=O)c2ccccc2-n2c1nc1ccc(Cl)cc1c2=O (stereo unspecified)	.	.	.	-3	.
Cc1nn(-c2ccccc2)c(N)c1N=Nc1cccnc1	-8	-3	0	0	13
Cc1cc(NC(=O)CSCC(=O)Nc2nc3ccccc3s2)no1	.	2	-2	-1	6
CN(C)c1ccc2nc3ccc(=[N+](C)C)cc-3sc2c1	+	-5	-1	12	.
CCn1nc(C)c(CN2CCC(n3nccc3NC(=O)Cc3ccccc3)CC2)c1C	8	6	-2	3	-1
CCC1=Nc2cc(C(=O)NCCN3CCOCC3)ccc2Sc2ccc(C)cc21	2	0	-1	5.1*	-18
COc1ccc(CNC(=O)[C@@H](NC(=O)C2CCN(S(=O)(=O)c3ccc(C)cc3)CC2)C(C)C)cc1OC	-12	0	-1	12*	4
COc1ccc(-c2sc3cc(OC)c(OC)cc3c2-c2ccc(O)cc2)cc1	.	.	.	+	.
CCCCNC(=O)C1CCN(C(=O)C2CCN(S(=O)(=O)c3ccc(C)cc3)CC2)CC1	-4	2	-2	13*	17
O=[N+]([O-])c1cncc([N+](=O)[O-])c1Nc1cccc(O)c1	2	-4	0	0	-19
CNCCCC12CCC(c3ccccc31)c1ccccc12	2	1	-3	9.6*!	-9
COCCn1c(SCC(=O)c2c(N)n(C3CC3)c(=O)[nH]c2=O)nnc1-c1ccc(Cl)cc1	.	2	-1	+	-15
SMILES	EBNA-1 inhibitor	LYPLA2 inh	LYPLA1 counter	LANA-H2A inh	ZTA counter
CCN(C[C@H]1N[C@@](CC)(C(=O)OC)[C@H]2C(=O)N(Cc3ccccc3)C(=O)[C@@H]12)S(=O)(=O)c1ccc(C)cc1	.	.	.	+	.
CCC(c1nnnn1C1CCCC1)N1CCC(C(N)=O)CC1 (stereo unspecified)	-23	7	0	49*	-10
O=C1c2c(O)cc(O)cc2O[C@H](c2ccc(O)c(O)c2)[C@H]1O	2	36*	-2	-5	1
CC(C(=O)NCc1ccc(Cl)cc1)n1cccc1C(=O)c1ccccc1 (stereo unspecified)	-7	-2	-1	19*	10
Cc1ccc(C(CC(=O)O)NC(=O)c2ccc(S(=O)(=O)N3CC(C)OC(C)C3)cc2)cc1 (stereo unspecified)	.	3	1	1	-16
CCn1cc(S(=O)(=O)N2CCN(c3ccc(Cl)cc3)CC2)cn1	6	5	-1	0	3
Cc1cccc(NC(=O)CN2C(=O)S/C(=C\c3ccc(O)c([N+](=O)[O-])c3)C2=O)c1	5	81*	1	1	17
COc1ccccc1/C=C/C(=O)OCC(=O)N1CCc2ccccc21	.	-3	-6	-5	-7
CCOc1ccc(NC(=O)COc2ccc(S(=O)(=O)N3CCOCC3)cc2)cc1	.	.	.	-8	.
CCCc1cc2c(=O)c(-c3cscn3)c(C(=O)OCC)oc2cc1O	2	5	-6	1	18
NCCCCCC(=O)O	-7	5	-3	1	-15
Cc1ccc(CCN2CC(C(=O)N3CCN(c4ccc(F)cc4)CC3)CC2=O)cc1 (stereo unspecified)	-9	1	0	22*	-13
Cc1ccsc1/C=C/c1ccc2cccc(O)c2n1	6	3	-2	0	3
COc1cc(NC(=O)COc2cc3oc(=O)cc(C)c3cc2Cl)cc(OC)c1OC	11	0	1	15*	-5
Cc1cccc(N2CCN(CC(=O)NCc3ccccc3)CC2)c1C	7	1	-3	1	16
CC(=O)Oc1ccc(N2C(=O)C3C4C=CC(C5CC45)C3C2=O)cc1[N+](=O)[O-] (stereo unspecified)	-6	-1	1	3	-1
CCOC(=O)c1cnc2ccccc2c1NCCO	1	-7	-6	16*	5
COC(=O)c1cccc(NC(=O)CC2C(=O)NCCN2C(=O)Nc2ccccc2)c1 (stereo unspecified)	12	7	2	189*	3
COc1cc(C)nc(-c2csc(C)n2)n1	2	-2	0	20*	-14
O=C(CCc1nc2ccccc2c(=O)[nH]1)N1CCN(C/C=C/c2ccccc2)CC1	-14	15	-1	0	-3
O=C(N/N=C/c1sc2ccccc2c1O)c1ccccc1	8	-4	-2	-7	-6
Cc1ccc(C(=O)CCC(=O)OCC(=O)NNC(=O)c2ccccc2Cl)cc1	.	4	4	1	-6
CC(C)N(CCn1c(SCC(=O)Nc2cccnc2Cl)nc2ccccc2c1=O)C(C)C	.	10	4	9.9*	-5
CC(=O)O[C@H]1CC[C@H]2[C@@H]3CCc4cc(O)ccc4[C@H]3CC[C@]12C	7	2	2	-14	-5
CCOC(=O)c1c(NC(=O)CSc2nnc(-c3ccccc3)n2CC)sc(C(C)=O)c1C	7	3	1	23*	-12
COc1ccc(/C=N/NC(=O)c2c([N+](=O)[O-])c(C)nn2C)cc1	-4	-10	-2	-2	-4
COc1ccccc1CNC(=O)CCC(=O)Nc1nnc(C(C)C)s1	-6	1	-1	20*	8
CC(C)Oc1ccc(CNC(=O)CCC(=O)N2CC(C)Sc3ccccc32)cc1 (stereo unspecified)	-7	-2	-1	27*	-16
